Among all 340,000 compounds or so, fewer than 10 were called active. Not all results are given here. Values without a mark were called inactive. Calls come from the whole dose curve; as a rule, active = well fitted inhibition curve with a large enough effect in the main read-out, with a control signal flat (not every such curve was filed as active); inconclusive = small, poorly fitted or top-dose-only effect, or effect the other way, or a change in a side signal; inactive = no such curve, though single readings can be large or run the other way.

Chain of Tumor susceptibility gene 101 protein (Homo sapiens) (Q99816 whole entry, looked up): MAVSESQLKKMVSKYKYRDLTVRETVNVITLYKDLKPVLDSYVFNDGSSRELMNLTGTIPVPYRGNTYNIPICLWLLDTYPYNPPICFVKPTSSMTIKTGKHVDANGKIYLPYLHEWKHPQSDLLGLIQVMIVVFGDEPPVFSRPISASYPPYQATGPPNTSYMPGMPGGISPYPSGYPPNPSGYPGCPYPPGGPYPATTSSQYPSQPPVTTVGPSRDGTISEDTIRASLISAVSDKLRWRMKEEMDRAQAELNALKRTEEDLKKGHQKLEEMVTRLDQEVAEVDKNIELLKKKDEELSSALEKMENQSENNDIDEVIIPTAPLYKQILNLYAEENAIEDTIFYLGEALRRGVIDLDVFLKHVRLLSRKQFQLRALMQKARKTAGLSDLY

This assay concerns the target Tumor susceptibility gene 101 protein (Homo sapiens) (UniProt Q99816). Kind of assay: qHTS Assay for Iinhibitors of HIV-1 Budding by Blocking the Interaction of PTAP/TSG101. Note: % of control where 0% means no effect. Particulars: Fluorescence polarization, FITC-PTAP peptide / Tsg101 binding; series mostly up to 115 µM; activity change, negative = inhibition: at the top concentration. The text has this: NIH Molecular Libraries Probe Production Network [MLPCN] NIH Chemical Genomics Center [NCGC] MLPCN Grant: 1 R03 MH087464-01A1 PI Name: Dr. Eric Freed, NCI NCGC Assay Overview: Stages of the HIV-1 replication cycle, specifically virus assembly and release, provide underexploited targets for the development of novel antiviral inhibitors. The late stages of HIV-1 replication are mediated by the Gag precursor protein, Pr55Gag. Expression of Pr55Gag is both necessary and sufficient for the production of virus-like particles from Gag-expressing cells. The Gag protein hijacks key host proteins involved in endocytic machinery of the host cell to promote endosomal processing and viral budding. The budding process requires a direct interaction between a […] (PTAP) motif in the p6 domain of Gag and the cellular endosomal sorting protein known as Tsg101. In this way, the Gag PTAP motif promotes the host cells to recruit viral particles to the plasma membrane where the new viral particles are released, effectively turning the host cells into viral factories. A fluorescence anisotropy assay has been developed to quantitatively measure the PTAP-Tsg101 interaction which can be used to screen for inhibitors of this interaction.
NCGC Assay Protocol Summary: Two uL of the Tsg101 binding domain in buffer (10 mM HEPES pH 7.5; 0.15 M NaCl, 0.01% Tween 20; 3 mM EDTA;0.1 mM TCEP) was dispensed into Greiner black MB 1536-well plates (final concentration 10 uM). Then, 23 nL of compounds or DMSO were delivered to each well using a pin tool. Finally, 2 uL of a FITC-labeled peptide containing the PTAP motif (1) in the same buffer was dispensed (50 nM final concentration) and the binding was allowed to proceed for 20 min. at r.t. Fluorescent polarization was determined using FITC excitation and polarized emission filters on a Perkin Elmer Viewlux. Keywords: Tsg101, PTAP, Gag, HIV, fluorescent polarization, MLSMR, MLPCN, NIH Roadmap, qHTS, NCGC
Regarding `Cc1cccc(-n2c(Cc3cc(=O)[nH]c(=O)[nH]3)nnc2SC(C)C)c1`, the “activity change, negative = inhibition” value was -3.65%.

For the compound `Cc1ccccc1C(=O)N1CCC(C(=O)Nc2ccc(S(=O)(=O)N(C)C(C)C)cc2)CC1`, the “activity change, negative = inhibition” value is -5.76%.

With `Cc1no[n+]([O-])c1COc1ccccc1/C=C1\NC(=S)NC1=O`, the “activity change, negative = inhibition” value was -1.51%.

For the compound `Cc1coc2cc3oc(=O)c(CCC(=O)O)c(C)c3cc12`, the “activity change, negative = inhibition” value is -1.58%.

Turning to `CC(C)Cc1nnc(N)s1`, the “activity change, negative = inhibition” value is 0.822%.

Regarding `Cc1ccc2c(c1)N(CC(=O)NCCCN1CCCCC1)C(=O)c1cccnc1O2`, the “activity change, negative = inhibition” value is -3.98%.

In the case of `CC1CC(C)CN(C(=O)CCNC(=O)Cn2cnc3ccccc3c2=O)C1` (stereo not drawn), the “activity change, negative = inhibition” value is -3.52%.

On to `O=C(Cc1ccc(S(=O)(=O)N2CCOCC2)s1)NCCOc1ccccc1F`, for which the “activity change, negative = inhibition” value is -3.13%.

In the case of `O=C(COc1ccc2c(c1)CCC2)N1CCN(c2ccc(F)cc2)CC1`, the “activity change, negative = inhibition” value is -4.81%.

Consider `CN(C)c1ccc(Nc2c3c4c(cccc4n(C)c2=O)C(=O)c2ccccc2-3)cc1`, for which the “activity change, negative = inhibition” value was -12.6%.

With `CC(Cc1cccs1)NC(=O)c1cccc(Cl)c1` (stereo not drawn), the “activity change, negative = inhibition” value was -2.64%.

Take `O=C(Cc1ccc([N+](=O)[O-])cc1)NCCc1ccc2c(c1)OCO2`: the “activity change, negative = inhibition” value was 0.815%.

On to `CCC(CC)C(=O)Nc1c2c(nn1-c1ccc(C)cc1)CS(=O)(=O)C2`, for which the “activity change, negative = inhibition” value is -0.386%.

Take `CCCC1(C(=O)OCC)NC(c2ccc(N(C)C)cc2)C2C(=O)N(c3ccc4c(c3)OCCO4)C(=O)C21` (stereo not drawn): the “activity change, negative = inhibition” value is -5.54%.

Turning to `COc1cc2c(cc1CNC[C@H]1O[C@@H](n3cnc(C(N)=O)n3)[C@H](O)[C@@H]1O)OCO2`, the “activity change, negative = inhibition” value was -0.393%.

For the compound `COc1ccc(/C=C/C2=CC(C)(C)NC(=S)N2)c(OC)c1`, the “activity change, negative = inhibition” value is -5.34%.

Turning to `O=C(NC1CCN(C(=S)Nc2ccc(Cl)cc2)CC1)C1CCCCC1`, the “activity change, negative = inhibition” value was -2.49%.

Regarding `N#CC1(NC(=O)COC(=O)CSc2ccc(F)cc2)CCCCC1`, the “activity change, negative = inhibition” value was -0.309%.

In the case of `CC(=O)c1ccc(Cc2ncc(C(F)(F)F)cc2Cl)s1`, the “activity change, negative = inhibition” value is -2.94%.

Consider `COc1ccc(-c2cc(C(F)(F)F)n3nc(C(=O)N4CCOCC4)c(Cl)c3n2)cc1`, for which the “activity change, negative = inhibition” value was -1.7%.

Regarding `Cc1ccsc1C1C(C#N)=C(N)OC2=C1C(=O)CC(C)C2` (stereo not drawn), the “activity change, negative = inhibition” value was -6.04%.

Turning to `O=[N+]([O-])c1cccc(S(=O)(=O)N2CCCCCC2)c1`, the “activity change, negative = inhibition” value is -4.08%.

With `CC(C)c1ccc(S(=O)(=O)N2CCC3(CC2)OCCO3)cc1`, the “activity change, negative = inhibition” value is 5%.

Take `O=C(CN1C(=O)NC2(CCCC2)C1=O)NCC1CCCO1` (stereo not drawn): the “activity change, negative = inhibition” value is -0.821%.

For `NC(=O)c1ccc(CN2CCC(Cc3ccccc3)CC2)cc1`, the “activity change, negative = inhibition” value was -4.25%.

As to `O=C(N/C(=C\c1ccc(O)cc1)C(=O)N1CCCCC1)c1ccccc1`, the “activity change, negative = inhibition” value was -4.56%.

As for `O=C(O)C1C2C=CC(O2)C1C(=O)NCCc1cccc(Cl)c1` (stereo not drawn), the “activity change, negative = inhibition” value was -2.45%.

Turning to `CC1=C(C(=O)N(C)C)C(c2ccccc2OC(F)F)NC(=O)N1` (stereo not drawn), the “activity change, negative = inhibition” value was -2.19%.

As for `Cn1c2ccc(F)cc2c2nnc(NN)nc21`, the “activity change, negative = inhibition” value is -1.99%.

In the case of `CC(C)Oc1ccc(CCc2n[nH]c(=S)n2Cc2ccccc2)cc1`, the “activity change, negative = inhibition” value is -8.46%.

As to `CCc1nnc(NC(=O)CSc2nc3ccccc3c(=O)n2CCCOC)s1`, the “activity change, negative = inhibition” value was -4.64%.

As for `O=C(Nc1ccc(-n2cccn2)cc1)C1CCN(Cc2ccsc2)CC1`, the “activity change, negative = inhibition” value is -0.259%.

As to `CCOC(=O)C1Nc2ccc(C(F)(F)F)cc2C2C=CCC12` (stereo not drawn), the “activity change, negative = inhibition” value is -7.44%.
